# TDP1 cell CPT: growth inhibition of DT40 Tdp1-/-;hTDP1 cells with camptothecin (screen for TDP1 inhibitors). AID 686979. 12% of 420,000 active. Potency, µM (doses to about 46.2 µM), hits mostly inhibitors. chicken DT40 Tdp1-/-;hTDP1 cells + 20 nM CPT, ATP luminescence, 48 h; further: nearly all actives have a fitted effect of over 55% in size
#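 Chicken DT40 Tdp1-/- cells complemented with human TDP1, 400 cells/well, exposed to compounds plus 20 nM camptothecin for at least 48 h at 37 C; viability read as ATP content by CellTiter-Glo luminescence.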
# RORg inh: ROR gamma (mouse) transcription inhibition | Drosophila S2 Gal4-RORgamma UAS-luciferase reporter, 20 h | Potency, µM (highest dose often 53.6 µM), usual class: inhibitors | 5.4% of 310,000 active; further: nearly all actives have a fitted effect of over 60% in size
#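 A Gal4/UAS one-hybrid system in insect cells: metallothionein-promoter Gal4–ROR gamma fusion plus Photinus luciferase reporter. Copper sulfate 700 uM final, 20 hr ambient incubation, luminescent detection after 10 min with reagent.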
# TDP1 block: inhibitors of human tyrosyl-DNA phosphodiesterase TDP1. 0.28% of 350,000 active. AID 485290. Potency, µM (series often up to 130 µM), most hits filed as inhibitors. recombinant TDP1, AlphaScreen DNA substrate cleavage; further: nearly all actives have a fitted effect of over 40% in size
#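 Enzyme-compound mixtures sat 15 min at room temperature, followed by a 5 min reaction with 15 nM final substrate and 10 min with AlphaScreen beads. Recombinant human Tdp1 was used at 1 nM final.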
# VP16 counter: inhibits Gal4-VP16 luciferase reporter, ROR gamma counter-screen; Drosophila S2 Gal4-VP16 UAS-luciferase, luminescence, 20 h; Potency, µM (titrated, usually from 53.6 µM), actives largely listed as inhibitors; 3.5% of 310,000 active;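 further: Gal4-VP16 expression switched on by copper sulfate through the metallothionein promoter; nearly all actives have a fitted effect of over 50% in size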
# TDP1 cell noCPT: qHTS for Inhibitors of human tyrosyl-DNA phosphodiesterase 1 (TDP1): qHTS in cells in absence of CPT | DT40 Tdp1-/- hTDP1 cells, no CPT, ATP luminescence, 48 h | Potency, µM (doses to about 46.2 µM), hits mostly inhibitors | 15% of 420,000 active | AID 686978, 2013; further: nearly all actives have a fitted effect of over 55% in size
#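 Readout: luminescence from CellTiter-Glo after 30 min in the dark at RT. Cells: DT40 Tdp1-/- with stable hTDP1, 400/well. Exposure: compounds alone, ≥48 hr, 37 °C.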
# Hits are given with their value; n = inactive; u = inconclusive; x = not tested or not shown; [ ] = another dose, or the depositor's remark. An excerpt weighted towards active compounds, which were near 19% of everything screened. The call rests on the fitted dose curve; in most records, active means well fitted curve in the direction sought with a large enough effect; inconclusive means small, poorly fitted or top-dose-only effect, or another doubt; inactive means no such curve, though single readings can be large; an effect the other way counts as inactive or inconclusive.
SMILES,TDP1 cell CPT,RORg inh,TDP1 block,VP16 counter,TDP1 cell noCPT
O=C(NC(=S)NCc1ccccc1)c1ccccc1F,n,10µM,n,u,n
COc1ccc(C(=O)OCC(=O)Nc2ccccc2)cc1[N+](=O)[O-],n,n,n,n,n
N#Cc1ccccc1Cn1c(=O)n(-c2ccccc2)c(=O)c2c3c(sc21)CCC3,n,x,n,x,n
CCn1c(CNC(=O)C23CC4CC(CC(C4)C2)C3)nnc1SC,n,n,n,n,n
CCCCOc1ccc(S(=O)(=O)NC(=O)C2(C)CCN2C(=O)Cc2ccccc2Cl)cc1 (stereo not drawn),u,x,x,x,n
O=C(NCC(c1cccnc1)N1CCc2ccccc21)c1ccc(Cl)cc1 (stereo not drawn),10µM,x,n,x,12µM
O=C1CC(c2ccco2)CC(O)=C1C=Nc1ccccc1-c1ccccc1 (stereo not drawn),18µM,u,n,n[10 µM],u
O=C(CSc1ccccc1)Nc1ccc(Cl)c(S(=O)(=O)N2CCOCC2)c1,n,x,n,x,n
CC[C@@]1(c2ccccc2OC)C(=O)N(C(=O)OC)N1C(=O)OC,u,n,x,n,u
O=C(Nc1sc2c(c1C(=O)NC1CCCCC1)CCC2)c1ccco1,n,n,n,n,n
CS(=O)(=O)c1ccc(Nc2nc(C(N)CCc3ccccc3)cs2)cc1 (stereo not drawn),23µM,x,x,x,21µM
O=C(NNC(=O)C1CCN(S(=O)(=O)c2ccccc2C(F)(F)F)CC1)c1ccccc1O,u,x,n,x,u
CCOC(=O)c1ccccc1NC(=O)CSc1cn(CC(=O)N2CCCCCC2)c2ccccc12,u,x,n,x,u
COc1cc(OC)cc(C2C(C#N)=C(N)Oc3n[nH]c(-c4cccnc4)c32)c1 (stereo not drawn),n,n,n,n,n
Cc1ccccc1NC(=O)C1CCCN(S(=O)(=O)c2ccc3c(c2)C(C)(C)C(=O)N3C)C1 (stereo not drawn),n,n,x,n,u
COc1ccc(/C=C/C(=O)/C=C/c2ccc(OC)cc2OC)c(OC)c1,u,n,n,n,u
Cc1occc1C(=O)N/N=C/c1sc(N2CCOCC2)nc1-c1ccccc1,n,13µM,n,u,n
COC(=O)CCC(=O)OC1(C)C(=O)C2=CN(Cc3ccccc3)C(c3ccc(OC)cc3)=CC2=C(Br)C1=O (stereo not drawn),n,x,n[12.3 µM],x,n
COc1ccc([N+](=O)[O-])c(S(=O)(=O)c2ccc(Cl)cc2)n1,1µM,u,n,u,0.65µM
CCOC(=O)CN1N=C(/C=C/c2ccccc2)CCC1=O,n,x,x,x,n
Cn1c(=O)c2cc(NC(=O)CC(C)(C)C)ccc2n1-c1ccccc1F,u,x,x,x,23µM
COc1cccc2sc(N3CCN(C(=O)c4cccs4)CC3)nc12,u,x,n,x,n
N=C1/C(=C\c2ccc(Br)o2)C(=O)N=C2SC(CC(=O)N3CCCCC3)=NN12,6.5µM,n,n,n,7.3µM
COc1ccc(C(CNC(=O)Cc2ccc(-c3ccccc3)cc2)N(C)C)cc1 (stereo not drawn),20.6µM,n,n,n,18.4µM
CC(=O)n1nc(-c2cccnc2)nc1NCc1ccc(F)cc1,n,x,n,x,u
SMILES,TDP1 cell CPT,RORg inh,TDP1 block,VP16 counter,TDP1 cell noCPT
COc1ccc(OC)c(S(=O)(=O)Nc2cccc(O)c2)c1,n,x,x,x,n
O=C(Nc1ccc(Cl)cc1)N1CCN(Cc2ccc3c(c2)OCO3)CC1,n,n,n,n,n
CCN1C(=O)c2ccccc2S(=O)c2ccc(C(=O)NCc3ccccc3OC)cc21 (stereo not drawn),u,x,n,x,23µM
CC(=O)OCC1OC(n2ncc(=O)n(Cc3ccccc3)c2=O)C(OC(C)=O)C1OC(C)=O (stereo not drawn),n,n,n,n,n
O=C(Cn1cc(SCc2cccc(F)c2)c2ccccc21)N1CCCC1,u,x,n,x,21µM
Cn1nc(C(C)(C)C)cc1NC(=O)C1(C)CCN1C(=O)CC(c1ccccc1)c1ccccc1 (stereo not drawn),18.4µM,x,x,x,18.4µM
COc1cccc(C(NC(C)=O)c2nc(-c3cccnc3)cs2)c1 (stereo not drawn),n,x,x,x,n
O=c1c2ccccc2nnn1CSc1nnc(COc2ccc(Cl)cc2)n1Cc1ccco1,23µM,n,n,n,21µM

# Assay outcomes deposited in PubChem by National Center for Advancing Translational Sciences (NCATS).
